Bioassay records (PubChem BioAssay)
FLuc counter = inhibits or activates purified firefly luciferase, miR-21 counter-screen; Potency, µM (highest dose often 57.5 µM), for inactives: top-dose activity change, negative = inhibition, actives largely listed as inhibitors; purified FLuc, Km substrates, luminescence inhibition; actives 6.9% (n = 360,000);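 further: plate controls were vehicle for no effect and reference inhibitor for full effect; nearly all actives have a fitted effect of over 55% in size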
Target sequence (P08659 whole entry, looked up): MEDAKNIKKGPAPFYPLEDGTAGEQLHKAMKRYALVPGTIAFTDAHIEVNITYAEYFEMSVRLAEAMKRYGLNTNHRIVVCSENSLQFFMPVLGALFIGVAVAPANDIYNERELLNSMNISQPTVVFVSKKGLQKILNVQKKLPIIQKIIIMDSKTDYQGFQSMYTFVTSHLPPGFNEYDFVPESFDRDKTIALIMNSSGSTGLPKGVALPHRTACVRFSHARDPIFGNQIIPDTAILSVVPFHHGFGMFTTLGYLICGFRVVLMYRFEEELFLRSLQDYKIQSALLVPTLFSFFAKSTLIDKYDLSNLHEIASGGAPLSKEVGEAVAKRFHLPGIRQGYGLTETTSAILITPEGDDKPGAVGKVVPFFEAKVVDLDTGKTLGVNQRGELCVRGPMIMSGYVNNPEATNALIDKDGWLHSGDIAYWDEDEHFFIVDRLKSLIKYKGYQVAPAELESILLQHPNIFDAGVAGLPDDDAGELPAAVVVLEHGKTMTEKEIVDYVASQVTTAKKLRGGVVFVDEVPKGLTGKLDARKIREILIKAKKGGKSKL
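Purified P. pyralis luciferase (10nM final) with 10uM D-luciferin and 10uM ATP (Km levels) in 50mM Tris acetate pH 7.5, 10mM Mg acetate, 0.01% Tween-20, 0.05% BSA; qHTS 6-point titration, ~60 µM downward; luminescence read.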
Rab9 promoter act = activators of Rab9 promoter; Huh7 Rab9 promoter-luciferase reporter, luminescence, 24 h; Potency, µM (top dose mostly 9.22 µM), inactives show top-dose activation, negative = inhibition, usual class: activators; actives 2.8% (n = 320,000); further: % of control where 0% means no effect; nearly all actives have a fitted effect of over 60% in size
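Cells were plated at 1500 per well in reduced-serum medium with 10% FBS and left 2 h. Compound in DMSO was then added for 24 h at 37 °C. Reporter signal was read by luminescence after 10 min with luciferase detection reagent.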
KinaseGlo FLuc = Kinase-Glo luciferase inhibition (counter-screen); Potency, µM (highest dose often 38.3 µM), for the others: top-dose activity change, negative = inhibition, actives largely listed as inhibitors; Kinase-Glo luciferase, ATP luminescence, 8 min; Q27757; actives 0.28% (n = 200,000); further: on the % scale 0 is the no-effect control and ±100 the full control effect; nearly all actives have a fitted effect of over 60% in size
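Substrate mix (final 50 mM imidazole pH 7.2, 50 mM KCl, 7 mM MgCl2, 10 uM ATP, 0.01% Tween 20, 0.05% BSA) plus pin-tool compound, then Kinase-Glo detection mix; 8 min ambient, luminescence read.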
ELG1 genotoxic = genotoxicity induction in ELG1-luciferase HEK293T cells | Potency, µM (doses to about 46 µM), for the others: at the top dose activity change, positive = activation, hits mostly activators | AID 504466 | actives 1.3% (n = 330,000) | HEK293T ELG1-luciferase reporter, luminescence, 16 h; further: % of control where 0% means no effect; nearly all actives have a fitted effect of over 60% in size
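DMSO vehicle served as control against compound-treated ELG1-luciferase HEK293T cells; exposure lasted 16 hr at 37 °C and 5% CO2, followed by ONE-Glo luminescence detection after 30 min.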
SMN2 splice up = enhancers of SMN2 splice variant expression | Potency, µM (top dose mostly 46.1 µM), for inactives: top-dose activity change, positive = activation, hits mostly activators | actives 2.8% (n = 210,000) | HEK293 SMN2-luciferase splicing reporter, luminescence, 30-36 h; further: % of control where 0% means no effect; nearly all actives have a fitted effect of over 55% in size
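HEK293 cells carry an SMN2 minigene-luciferase reporter in which exon 7 inclusion puts luciferase in frame. Cells were seeded at 2000 cells/well, attached for 10-12 hours, then exposed to compounds for 30-36 hours at 37C before ONE-Glo luminescence.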
NPC1 promoter act = activators of NPC1 promoter; AID 485313; Potency, µM (titrated, usually from 9.22 µM), without a hit: at the top dose activation, actives largely listed as activators; actives 2.4% (n = 320,000); Huh7 NPC1 promoter luciferase reporter, 24 h; further: % of control where 0% means no effect; nearly all actives have a fitted effect of over 60% in size
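Huh7 reporter cells (NPC1 promoter driving luciferase) are dosed with compound for 24 h at 37 °C, 5% CO2; luciferase detection reagent is then added and luminescence measured after 10 min at ambient temperature.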
Numbers without * were called inactive; u = inconclusive; x = no result shown; [ ] = another dose, or the depositor's remark. Shown are actives, neighbours in structure and some others; about 7.3% of the full set was active somewhere. The call rests on the fitted dose curve; in most records, active means well fitted curve in the direction sought with a large enough effect; inconclusive means small, poorly fitted or top-dose-only effect, or another doubt; inactive means no such curve, though single readings can be large; an effect the other way counts as inactive or inconclusive. Potency means the concentration at half of the fitted maximal effect.

SMILES	FLuc counter	Rab9 promoter act	KinaseGlo FLuc	ELG1 genotoxic	SMN2 splice up	NPC1 promoter act
CN(CC(=O)Nc1ccc(N2CCOCC2)cc1)C(=O)c1cc(S(=O)(=O)N(C)C)ccc1Cl	15µM*	0%	x	13%	x	-2%
O=C(CSc1nnc(NC(=O)c2c(F)cccc2F)s1)NCc1ccccc1	-14%	-2%	x	6%	x	-2%
O=C(NCCc1csc(-c2cccnc2)n1)c1cccs1	u	2%	2%	-4%	-1%	0%
COCCCNC(=S)NNC(=O)c1ccc(C(C)(C)C)cc1	-4%	-2%	x	-4%	x	-2%
Cc1ccc(C)c(N2CCN(C(=O)CS(=O)(=O)c3cccc4nsnc34)CC2)c1	-8%	x	x	x	x	x
Cc1ccc(C(=O)NCCCc2ccccc2)c(Cl)c1	8.5µM*	2.2µM*	x	u	x	2.5µM*
CCC(=O)Nc1ccc(-c2nnc(-c3ccccc3)o2)cc1	0.95µM*	0.32µM*	x	u	x	0.32µM*
COc1ccc(NS(=O)(=O)c2ccc3oc(Nc4ccc5c(c4)OCCO5)nc3c2)cc1	19µM*	13%	-5%	3%	7%	1%
CC(=O)Nc1ccc(/C=N/NC(=O)c2cc3ccccc3nc2C)cc1	-18%	-2%	0%	1%	7%	-1%
CCOC(=O)c1[nH]c(C)c(C(=O)NCCC2=CCCCC2)c1C	-5%	u	-2%	u	6%	27%
Cc1cccc(/C=N/Nc2ccc3ccccc3n2)c1	0.076µM*	u	u	0.23µM*	-36%	u
COC(=O)c1c(NC(=O)c2cc3nc(-c4ccc(Br)cc4)cc(C(F)(F)F)n3n2)sc2c1CCCC2	-1%	x	x	x	x	x
CCc1ccc(NC(=O)C(CC)n2c(=O)c(-c3ccccc3NC(C)=O)nc3ccccc32)cc1 (stereo not drawn)	-6%	x	x	x	x	x
CC1=N/C(=C\c2ccc(OC(C)C)cc2)C(=O)N1c1ccc(C(=O)O)cc1	12µM*	-4%	0%	6%	-9%	0%
O=C(N/N=C/c1ccc(O)c(O)c1O)/C(=C/c1ccc([N+](=O)[O-])cc1)NC(=O)c1ccccc1	11µM*	-9%	-3%	2%	1%	-3%
Cc1csc2c(N3CCN(C(=S)Nc4ccc(F)cc4F)CC3)ncnc12	24µM*	-3%	x	1%	x	-1%
Cc1ccccc1OCC1CO1 (stereo not drawn)	x	x	x	x	-14%	x
Cc1ccc(CN2CCSc3ccc(C(=O)NCCc4ccccc4)cc32)cc1	-12%	x	x	x	13µM*	x
CC(C)S(=O)(=O)c1csc(C(=O)NN)c1Cl	-8%	-6%	x	-1%	x	1%
O=c1c2oc3ccccc3c2n(Cc2ccccc2Cl)c(=O)n1Cc1ccco1	-10%	x	x	x	x	x
COc1ccccc1CNc1nc2c(S(=O)(=O)c3ccc(C)c(C)c3)nnn2c2ccc(Cl)cc12	-2%	x	x	x	-10%	x
COc1ccc(-c2ccc(NC(=O)c3ccco3)cc2)nn1	1.2µM*	0.1µM*	x	u	x	u
CCOC(=O)c1sc(N/N=C/c2ccc(N(C)C)cc2)nc1C	11µM*	u	x	13%	x	25%
CCCC(=O)OC1CC(C)N(C(=O)c2ccccc2)c2ccc(C)cc21 (stereo not drawn)	1%	0%	-6%	3%	-87%	-8%
O=S(=O)(NCc1csc(-c2ccccc2)n1)c1ccccc1	-17%	x	x	x	-6%	x
COc1ccc2nc(-c3ccc(N)cc3)[nH]c2c1	3.8µM*	24%	10µM*	u	u	u
COc1ccc(/C=C2\S/C(=N/S(=O)(=O)c3cccs3)NC2=O)cc1	19µM*	-1%	2%	-1%	9%	-4%
C[C@@]12CCC(=O)C=C1CC[C@H]1C2[C@@H](O)C[C@]2(C)[C@@H]1CC[C@@]2(O)C(=O)CO (stereo partly drawn)	x	x	-4%[7.66 µM]	x	11%[9.22 µM]	x
COc1ccc(/C(C)=N/NC(=O)OC(C)(C)C)cc1[N+](=O)[O-]	1%	9%	x	12%	x	1%
COc1ccc(C(=O)Nc2nc(N)n(-c3ccccc3)n2)cc1	17µM*	4%	-3%	15%	2%	4%
